For 29 molecules, AC50 and activity, negative = inhibition results are on record in PubChem BioAssay AID1851 (National Center for Advancing Translational Sciences (NCATS), 2009).

About 5,100 (32%) of roughly 16,000 compounds were called active. Inconclusive results (about 25%) are left out. Calls follow the shape of the dose curve; as a rule, active = well fitted curve in the direction sought with a large enough effect; inconclusive = small, poorly fitted or top-dose-only effect, or effect the other way; inactive = no such curve, though single readings can be large or run the other way. Some of the results follow.
% is scaled to controls: 0 for no effect and ±100 for the full control effect.

Cytochrome P450 3A4 (Homo sapiens), sequence (P08684 whole entry, looked up): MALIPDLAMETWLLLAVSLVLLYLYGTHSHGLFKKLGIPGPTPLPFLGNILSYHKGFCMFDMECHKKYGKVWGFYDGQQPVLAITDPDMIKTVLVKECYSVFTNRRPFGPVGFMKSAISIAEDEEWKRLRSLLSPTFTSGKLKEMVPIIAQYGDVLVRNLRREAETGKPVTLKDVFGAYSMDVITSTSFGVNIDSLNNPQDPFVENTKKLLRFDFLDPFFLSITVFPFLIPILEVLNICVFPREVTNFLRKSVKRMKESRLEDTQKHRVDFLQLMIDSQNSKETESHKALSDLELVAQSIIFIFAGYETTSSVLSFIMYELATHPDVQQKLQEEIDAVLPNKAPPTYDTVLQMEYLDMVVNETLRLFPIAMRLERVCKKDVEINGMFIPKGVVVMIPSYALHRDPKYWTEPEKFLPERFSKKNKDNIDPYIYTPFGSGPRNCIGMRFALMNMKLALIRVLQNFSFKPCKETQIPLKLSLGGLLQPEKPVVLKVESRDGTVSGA

The test addresses Cytochrome P450 3A4 (Homo sapiens) (UniProt P08684). Nature of the test: Cytochrome panel assay with activity outcomes. The conditions noted are these: recombinant CYP, pro-luciferin dealkylation, luminescence, p450-cyp3a4; series mostly up to 57.1 µM.
Broadly, the AC50 is the concentration giving half of the maximal activity seen. Take `COc1ccc(-c2cc(C(F)(F)F)n3nc(C(=O)N4CCCCC4)cc3n2)cc1`: the AC50 was 14.1 µM (active).
`CC(C)NC[C@H](O)c1cc(O)cc(O)c1`: the AC50 entry was “inactive”.
Still for that read-out and setting: the value for `CCCc1c(OCCCOc2ccc(OCC(=O)O)cc2)ccc(CC=O)c1O` was “inactive”; that for `Cc1ccc(-n2nnnc2Sc2nc([N+](=O)[O-])nn2C)cc1C` was 15.8 µM (active).
For the molecule `Brc1ccc(/C=C/C=N/Nc2nc3ccccc3s2)cc1`, the AC50 entry is “inactive”.
As to `CC[N+](CC)(CC)CC(=O)Nc1c(C)cccc1C`, the AC50 result was “inactive”.
The same measure, in the same setting: the value for `COc1ccc(C(=O)NC2(C(F)(F)F)C(=O)Nc3c2c(=O)[nH]c(=O)n3CCc2ccc(OC)c(OC)c2)cc1` (centres undefined) was “inactive”; that for `COc1cccc(Cn2c(=O)c(-c3cccs3)nc3cnc(N4CCNCC4)nc32)c1` was 15.8 µM (active).
Same read-out and setting: the value for `Cc1noc(C)c1C(=O)N1CCC[C@@]2(CCN(c3ncccn3)C2)C1` was “inactive”.
Still for that read-out and setting: with `COC(=O)[C@@]1(Cc2ccc(F)cc2)[C@H]2c3cc(C(=O)N4CCCC4)n(Cc4ccccc4)c3C[C@H]2CN1C(=O)c1ccccc1` the figure was 1 µM (active); with `Cc1ccc(S(=O)(=O)N2CCCC(C(=O)NCCCN3CCCCC3C)C2)cc1` (centres undefined), 14.1 µM (active); with `Cc1cc(C=C(C#N)C#N)c(C)n1-c1ccccc1`, “inactive”.
Regarding `Cc1ccc(C)c(-c2cc(C(=O)Nc3nccs3)c3ccccc3n2)c1`, the AC50 was 2.82 µM (active).
With `CC(C)(CO)[C@H](O)C(=O)NCCCO`, the activity, negative = inhibition is -2.39% [at 25.6 µM] (inactive).
Consider `NC(N)=NC[C@@H]1COC2(CCCCC2)O1`, for which the AC50 entry is “inactive”.
Same read-out and setting: the value for `CC(=O)NCCn1c(SCC(=O)NCc2ccco2)nc2ccccc2c1=O` was 15.8 µM (active); that for `Cc1ccc(Oc2nn[nH]n2)cc1` was “inactive”.
As for `Cc1ccccc1OC1C(=O)N(Cc2ccc3c(c2)OCO3)C1c1sccc1C` (centres undefined), the half-maximal activity concentration (AC50) is 0.794 µM (active).
Take `N#CCCn1c(=O)c(-c2ccccc2)nc2cnc(Nc3ccccc3)nc21`: the AC50 result is “inactive”.
The same measure, in the same setting: the value for `O=C(O)COC(=O)Cc1ccccc1Nc1c(Cl)cccc1Cl` was “inactive”; that for `Cc1cccc(OC(=O)CN2C(=O)C3C4CCC(C4)C3C2=O)c1C` (centres undefined) was 14.1 µM (active); that for `CC[C@@H](C)[C@H]1O[C@]2(CC[C@@H]1C)C[C@@H]1C[C@H](C/C=C(/C)[C@H](O[C@@H]3C[C@H](OC)[C@H](O[C@@H]4C[C@H](OC)[C@@H](O)[C@H](C)O4)[C@H](C)O3)[C@@H](C)/C=C\C=C3CO[C@@H]4[C@H](O)C(C)=C[C@@H](C(=O)O1)[C@]34O)O2` (tested in a mixture with another compound) was “inactive”.
In the case of `O=C(NNS(=O)(=O)c1cc(Cl)cc(Cl)c1)c1sccc1-n1cccc1`, the AC50 is 7.94 µM (active).
For `COCCn1c(=O)c(-c2ccc(Cl)cc2)nc2cnc(Nc3ccccc3)nc21`, the AC50 result is “inactive”.
On the same count and under the same terms, with `COc1cc(/C=N/NC(N)=O)c(Br)cc1OCC(=O)Nc1ccccc1C` the figure was 3.55 µM (active); with `N#Cc1ccc(Oc2nc(C(N)=O)cc(-c3ccccc3)n2)cc1`, “inactive”; with `Nc1ccc(-c2sc(N)nc2-c2ccccc2)cc1`, 10 µM (active).
On the same count and under the same terms, the value for `CC(=O)c1cc2ccccc2oc1=O` was “inactive”.
With `CC(C)CNC(=O)CCCc1c[nH]c2ccccc12`, the activity, negative = inhibition is 14.6% [at 2.29 µM] (inactive).
